# Results published in PubChem BioAssay AID2315 (National Center for Advancing Translational Sciences (NCATS), 2010).
# The whole screen tested about 290,000 compounds, of which about 27,000 (9.3%) were called active. What follows is part of a selection rich in actives, with near analogues and random picks from the rest. A number with no mark means an inactive call. No stated cut-off is given here; in the data, active means inhibition mostly above about 28% (no sharp cut-off); inactive means mostly below about 43%.
# Experiment: A qHTS for Small Molecule Inhibitors of Shiga Toxin; on inhibition: 0% is about no effect
# Settings: Vero cells, Shiga toxin protein synthesis inhibition reporter; at 38.7 µM, stronger effect = higher value
row,Structure (SMILES),inhibition
1,COc1ccc(N/C=C(\C2OC(=O)c3ccccc32)[N+](=O)[O-])cc1 (stereo not drawn),15.2%
2,CC(=O)n1c(C=Nc2ccccc2)c(O)c2ccccc21,49.2% (active)
3,CCOC(=O)c1c(NC(=O)C2CCN(S(=O)(=O)c3ccc(Cl)cc3)CC2)sc2c1CCCC2,45.1% (active)
4,CC1CCCCN1C(=S)NCc1ccccc1 (stereo not drawn),-6.29%
5,O=c1c(-c2ccc(Cl)cc2)[n+]([O-])c2ccccc2n1OCc1nc2ccccc2[nH]1,59.6% (active)
6,O=C(c1ccc(CS(=O)(=O)c2ccccc2)o1)N1CCN(c2ccccc2)CC1,-5.16%
7,O=C(Cc1ccccc1)Nc1ccc(C(=O)Nc2ccccc2C(=O)O)cc1,-19.6%
8,COC(=O)c1cc(S(=O)(=O)Nc2ccc(C)c(F)c2)c[nH]1,9.13%
9,Cc1cs/c(=N\N=C\c2ccc(O)cc2)n1Cc1ccco1,0% (active)
10,O=C(N/N=C/C=C/c1ccco1)c1cccs1,104% (active)
11,Nc1nnc(SCn2nnc3ccccc3c2=O)s1,46.5% (active)
12,CC(C)CC(=O)NC(=S)NCc1ccccc1,-1.98%
13,CC(=O)Nc1ccc(S(=O)(=O)NC2(C(F)(F)F)C(=O)Nc3c2c(=O)[nH]c(=O)n3Cc2ccccc2)cc1 (stereo not drawn),-2.93%
14,CCOC(=O)c1c(-c2ccccc2)oc2ccc(OCC(N)=O)cc12,-3.18%
15,COc1ccc(CNC(=O)Cc2ccc(-c3ccccc3)cc2)cc1OC,-1.2%
16,COc1ccc(S(=O)(=O)/N=C2\C=C(NS(=O)(=O)c3ccccc3)C(=O)c3ccccc32)cc1,61.3% (active)
17,O=c1c2c(nc3n1CCCCC3)sc1c(O)cccc12,20.9%
18,S=C1NC(c2ccccc2)=NCN1c1ccc(Br)cc1,29.2%
19,COc1ccc(C(=O)NC2CC(C)(C)NC(C)(C)C2)cc1OC,2.67%
20,COc1ccc(NC(=O)CCN2C(=O)/C(=C/c3ccc4c(c3)OCO4)SC2=S)cc1,-2.97%
21,CCOc1ccc(S(=O)(=O)NCc2ccc3c(c2)OCO3)cc1C,-11.3%
22,Cc1ccc(NC(=O)CSc2nnc(CNC(=O)c3ccccc3F)o2)cc1Cl,-10.8%
23,Cc1ccccc1-c1nc(C#N)c(NCc2ccco2)o1,71.9%
24,COc1ccc(NS(=O)(=O)c2cccc3nsnc23)cc1Cl,-3.74%

row,Structure (SMILES),inhibition
1,Cc1ccc(S(=O)(=O)c2c[nH]c3ccc(Cl)cc3c2=O)cc1,-4.43%
2,Cc1ccc(-c2nc(-c3ccncc3)no2)c(C)c1,80.3% (active)
3,COc1cccc(CNC(=O)C2CC(=O)N(C3CCCCCCC3)C2)c1 (stereo not drawn),-10.4%
4,CCC(C)C(NC(=O)C1CCC(=O)N1C(=O)OCc1ccccc1)C(=O)NC(C(=O)N1CCCC1C(N)=O)C(C)CC (stereo not drawn),-2.25%
5,COC(=O)c1nc(NC(=O)c2ccc(F)cc2)n[nH]1,0.673%
6,COc1ccc(CCNS(=O)(=O)c2cccc([N+](=O)[O-])c2)cc1,-8.39%
7,CN(CC(=O)N1CCN(c2ccccc2)CC1)S(=O)(=O)c1cccs1,63.8% (active)
8,O=C(CCC1CCN(C(=O)c2cccc(Cl)c2F)CC1)Nc1ccccc1,-32%
9,O=C(NCCc1ccccc1)c1ccc(NC2=NC3CS(=O)(=O)CC3S2)cc1 (stereo not drawn),3.05%
10,CC(CN1CCC(n2nccc2NC(=O)C2CCCC2)CC1)c1ccccc1 (stereo not drawn),-13%
11,Cc1ccc2c(CC(=O)NCc3cccs3)coc2c1,77.5% (active)
12,NC(=O)c1ccc(Nc2ccc3c(c2)CCC3)c([N+](=O)[O-])c1,9.03%
13,COc1ccc(/C=N/N(C)C2=NS(=O)(=O)c3ccccc32)cc1OC,-11.4%
14,CN(c1ccccc1)S(=O)(=O)c1ccc(NC(=O)COc2ccccc2)cc1,-5.47%
15,COc1ccc(/C=C2\SC(=O)N(CCC(=O)NC3CCS(=O)(=O)C3)C2=O)cc1 (stereo not drawn),65.1% (active)
16,CCN1CCN(C(=O)CSc2ccc(C)cc2)CC1,52.4%
17,CC(=O)N1CCCc2cc(S(=O)(=O)N3CCCC(C(=O)N4CCN(c5cccc(Cl)c5)CC4)C3)ccc21 (stereo not drawn),-12.3%
18,Cc1ccc(Cn2c(C)nc3c(c2=O)c2nc4ccccc4nc2n3Cc2ccco2)cc1,12.7%
19,COc1ccc(C2/C(=C(/O)c3ccc4c(c3)CC(C)O4)C(=O)C(=O)N2Cc2ccncc2)cc1 (stereo not drawn),21.4%
20,CCOc1ccc(N(C)S(=O)(=O)c2cnc[nH]2)cc1,10.4%
21,CS(=O)(=O)N1CCc2cc(C(=O)Nc3ccccc3)ccc21,3.54%
22,COc1ccc(C(=O)N2CCCN(C)CC2)c(OC)c1,-2.8%
23,O=C(CNC(=O)C1COc2ccccc2O1)N/N=C/c1cc(Br)c(O)c(Br)c1 (stereo not drawn),-3.37%
24,Cc1cccc(NC(=S)Nc2ccc(Br)cc2)c1,36.6%

row,Structure (SMILES),inhibition
1,COc1ccc(Cc2nnnn2CC(=O)O)cc1,18.4%
2,Cc1ccccc1Nc1nc(-c2cccnc2)cs1,76.4% (active)
3,Cc1ccc(NC(=O)C(=O)NCc2ccco2)c(C)c1,109% (active)
4,CC(=O)c1cccc(NC(=O)c2ccncc2)c1,-0.119%
5,CCC(C)[C@H](NC(=O)N1c2ccccc2NC(=O)[C@@H]1C(C)C)C(=O)N[C@@H](Cc1ccccc1)C(=O)O (stereo partly drawn),-1.75%
6,CCC(C)[C@H](NC(=O)N1CCn2c1nc1ccccc12)C(=O)NCc1ccc(OC)cc1 (stereo partly drawn),13.9%
7,CNS(=O)(=O)c1ccc(NC(=O)Nc2ccc3c(c2)OCO3)cc1,72.9% (active)
8,COc1ccc(C(=O)NC2CCN(C(=S)NCCc3ccccc3)CC2)cc1,2.57%
9,O=[N+]([O-])c1cnc2ccc3ccccc3c2c1,27.3%
10,Cc1ccc(OCC(=O)Nc2nnc(-c3ccco3)s2)cc1,4.17%
11,CCc1cccc(C)c1NS(=O)(=O)c1c(C)nc2sccn2c1=O,-3.6%
12,CCOc1cc(NC(=O)Nc2ccccc2)c(OCC)cc1NC(=O)CC,-9.09%
13,CCc1ccc(N(C(=O)c2csnn2)C(C(=O)NC2CCCCC2)c2cccnc2)cc1 (stereo not drawn),2.03%
14,Cc1cc(NC(=O)c2cnn3cccnc23)n(-c2ccccc2)n1,-5.01%
15,CCN(c1ccccc1)S(=O)(=O)c1ccc(C(=O)Nc2nccs2)cc1,-6.9%
16,Cc1ccc(NC(=O)NC(=O)CSc2nnc(-c3ccc(OC(F)F)cc3)n2N)c(C)c1,12.9%
17,Cc1ccc(C(=O)c2c(NC(=O)c3ccncc3)sc3c2CCCC3)cc1,-0.844%
18,CCOCCCNC(=O)c1cc2c(=O)n3ccccc3nc2s1,74.5% (active)
19,O=C(c1ccccc1)N1CCN(C(=O)N2CCCCC2)CC1,-25.1%
20,COc1ccc(C(=O)NC2CC(C)(C)Cc3c2cnn3-c2ccccc2C)o1 (stereo not drawn),-10.5%
21,O=C(O)c1ccccc1C(=O)Nc1ccccc1[N+](=O)[O-],0.458%
22,COc1ccccc1-n1ccnc1SCC(=O)NC(C)(C)C,18.7%
23,COc1ccc(C(=O)NNC(=O)c2cnccn2)cc1[N+](=O)[O-],-6.53%
24,Cc1ccc(-n2nc3c(c2NC(=O)c2ccc4c(c2)OCO4)CSC3)c(C)c1,1.3%

row,Structure (SMILES),inhibition
1,COC(=O)c1cc(NC2c3ccccc3C(=O)N2c2ccc(Cl)cn2)cc(C(=O)OC)c1 (stereo not drawn),27.1%
2,COc1cccc(NC(=S)NC(=O)c2c(Cl)c(C)nn2C)c1,14.4% (active)
3,COc1ccc(C(=O)COC(=O)c2ccc3ccccc3n2)cc1,28.4%
4,Cc1ccccc1NC(=S)NNC(=O)c1cccc(Br)c1,48.8%
5,O=C(N/N=C/c1ccc([N+](=O)[O-])cc1)C(=O)N1CCCC1,19%
6,Cc1nn(-c2ccccc2)c(C)c1/C=C/C(=O)OC(C)C(N)=O (stereo not drawn),-6.62%
7,Cc1cccc(N2CCN(C(=O)c3cccc(S(=O)(=O)N4CCc5ccccc5C4)c3)CC2C)c1 (stereo not drawn),-8.81%
8,Cc1ccc(OC(=O)c2cc3ccccc3o2)cc1,27.5%
9,COc1ccc(/C=C2\N=C3CCCN3C2=O)cc1,84.4% (active)
10,CSc1ncccc1C(=O)OCC(=O)N1CCOCC1,-2.04%
11,CCN(CC)C(=O)COc1coc(CN2CCN(Cc3ccccc3)CC2)cc1=O,-10.1%
12,Cc1cnc(C(=O)OCC(=O)N2CCc3ccccc32)cn1,-4.93%
13,COc1ccc(/C=N/Nc2cc(N3CCOCC3)nc(C)n2)c(OC)c1,6.01%
14,CN(CC(=O)NCCN1CCOCC1)S(=O)(=O)c1ccc(F)cc1,-3.65%
15,COc1ccc(N(CC(=O)NCC2CCCO2)C(=O)CCC(=O)Nc2nccs2)c(OC)c1 (stereo not drawn),16.4%
16,CC1(C)Cc2ccccc2/C(=C/C(=O)c2ccccc2)N1,-3.39%
17,Cc1ccc(S(=O)(=O)NCc2ccc(C(=O)NC3CCC(C)CC3)cc2)cc1 (stereo not drawn),-2.09%
18,C#CC(CCN1CCCCC1)(OC)c1ccccc1 (stereo not drawn),-17.9%
19,COc1ccc(OC)c(-c2csc(NC(=O)C3=NNC(=O)CC3)n2)c1,-5.75%
20,O=C1OC2(CCCCC2)CC2=C1C1O[C@](c3ccsc3)(Cc3ccccc31)O2,inactive
21,CCn1cc(C(=O)N[C@@H](C)C(=O)NCCO)c(=O)c2cc3c(cc21)OCO3,-6.09%
